# Measurements taken from paper PMC11062922 (Nature Chemical Biology, 2023).
# Where two headings read alike, the source gives them in different places.
# Test system: AURKA
# Conditions: read-out: apparent Kd, n = 1
substance,measurement,setting,value
Lestaurtinib,potency estimated from few doses,"compound concentrations:100 nM and 1000 nM (sheet 'Lestaurtinib' of Supplementary Table 1),run:Lestaurtinib_02438_R2,Plate:MR008",18.1 nM
same,potency estimated from few doses,"compound concentrations:100 nM and 1000 nM (sheet 'Lestaurtinib' of Supplementary Table 1),run:Lestaurtinib_02438_R3,Plate:MR008",16.7 nM
same,potency estimated from few doses,"compound concentrations:100 nM and 1000 nM (sheet 'Lestaurtinib' of Supplementary Table 1),run:Lestaurtinib_02443_R1,Plate:MR009",19 nM
same,potency estimated from few doses,"compound concentrations:100 nM and 1000 nM (sheet 'Lestaurtinib' of Supplementary Table 1),run:Lestaurtinib_02443_R3,Plate:MR009",22 nM
same,potency estimated from few doses,"compound concentrations:100 nM and 1000 nM (sheet 'Lestaurtinib' of Supplementary Table 1),run:Lestaurtinib_02473_R1,Plate:MR010",20 nM
same,potency estimated from few doses,"compound concentrations:100 nM and 1000 nM (sheet 'Lestaurtinib' of Supplementary Table 1),run:Lestaurtinib_02473_R3,Plate:MR010",16.1 nM
same,potency estimated from few doses,"compound concentrations:100 nM and 1000 nM (sheet 'Lestaurtinib' of Supplementary Table 1),run:Lestaurtinib_02482_R1,Plate:MR011",18.9 nM
same,potency estimated from few doses,"compound concentrations:100 nM and 1000 nM (sheet 'Lestaurtinib' of Supplementary Table 1),run:Lestaurtinib_02482_R2,Plate:MR011",19.3 nM
same,potency estimated from few doses,"compound concentrations:100 nM and 1000 nM (sheet 'Lestaurtinib' of Supplementary Table 1),run:Lestaurtinib_02487_R1,Plate:MR012",17.5 nM
same,potency estimated from few doses,"compound concentrations:100 nM and 1000 nM (sheet 'Lestaurtinib' of Supplementary Table 1),run:Lestaurtinib_02487_R3,Plate:MR012",24.8 nM
same,potency estimated from few doses,"compound concentrations:100 nM and 1000 nM (sheet 'Lestaurtinib' of Supplementary Table 1),run:Lestaurtinib_02496_R2,Plate:MR013",17.6 nM
same,potency estimated from few doses,"compound concentrations:100 nM and 1000 nM (sheet 'Lestaurtinib' of Supplementary Table 1),run:Lestaurtinib_02566_R2,Plate:MR014",21.1 nM
same,potency estimated from few doses,"compound concentrations:100 nM and 1000 nM (sheet 'Lestaurtinib' of Supplementary Table 1),run:Lestaurtinib_02572_R1,Plate:MR015",21.1 nM
same,potency estimated from few doses,"compound concentrations:100 nM and 1000 nM (sheet 'Lestaurtinib' of Supplementary Table 1),run:Lestaurtinib_02572_R3,Plate:MR015",17.9 nM
same,potency estimated from few doses,"compound concentrations:100 nM and 1000 nM (sheet 'Lestaurtinib' of Supplementary Table 1),run:Lestaurtinib_02577_R1,Plate:MR016",21.8 nM
same,potency estimated from few doses,"compound concentrations:100 nM and 1000 nM (sheet 'Lestaurtinib' of Supplementary Table 1),run:Lestaurtinib_02577_R2,Plate:MR016",21.1 nM
same,potency estimated from few doses,"compound concentrations:100 nM and 1000 nM (sheet 'Lestaurtinib' of Supplementary Table 1),run:Lestaurtinib_02577_R3,Plate:MR016",20.9 nM
same,potency estimated from few doses,"compound concentrations:100 nM and 1000 nM (sheet 'Lestaurtinib' of Supplementary Table 1),run:Lestaurtinib_02584_R1,Plate:MR017",21.8 nM
same,potency estimated from few doses,"compound concentrations:100 nM and 1000 nM (sheet 'Lestaurtinib' of Supplementary Table 1),run:Lestaurtinib_02584_R2,Plate:MR017",19.7 nM
same,potency estimated from few doses,"compound concentrations:100 nM and 1000 nM (sheet 'Lestaurtinib' of Supplementary Table 1),run:Lestaurtinib_02601_R1,Plate:MR018",21.1 nM
same,potency estimated from few doses,"compound concentrations:100 nM and 1000 nM (sheet 'Lestaurtinib' of Supplementary Table 1),run:Lestaurtinib_02601_R2,Plate:MR018",25.6 nM
same,potency estimated from few doses,"compound concentrations:100 nM and 1000 nM (sheet 'Lestaurtinib' of Supplementary Table 1),run:Lestaurtinib_02601_R3,Plate:MR018",21.7 nM
same,potency estimated from few doses,"compound concentrations:100 nM and 1000 nM (sheet 'Lestaurtinib' of Supplementary Table 1),run:Lestaurtinib_02606_R1,Plate:MR019",19.1 nM
same,potency estimated from few doses,"compound concentrations:100 nM and 1000 nM (sheet 'Lestaurtinib' of Supplementary Table 1),run:Lestaurtinib_02606_R2,Plate:MR019",20.8 nM
same,potency estimated from few doses,"compound concentrations:100 nM and 1000 nM (sheet 'Lestaurtinib' of Supplementary Table 1),run:Lestaurtinib_02606_R3,Plate:MR019",21.9 nM
same,potency estimated from few doses,"compound concentrations:100 nM and 1000 nM (sheet 'Lestaurtinib' of Supplementary Table 1),run:Lestaurtinib_02624_R1,Plate:MR020",17.5 nM
same,potency estimated from few doses,"compound concentrations:100 nM and 1000 nM (sheet 'Lestaurtinib' of Supplementary Table 1),run:Lestaurtinib_02624_R3,Plate:MR020",15.7 nM
same,potency estimated from few doses,"compound concentrations:100 nM and 1000 nM (sheet 'Lestaurtinib' of Supplementary Table 1),run:Lestaurtinib_02724_R2,Plate:MR021",21.3 nM
same,potency estimated from few doses,"compound concentrations:100 nM and 1000 nM (sheet 'Lestaurtinib' of Supplementary Table 1),run:Lestaurtinib_02741_R2,Plate:MR023",19.9 nM
same,potency estimated from few doses,"compound concentrations:100 nM and 1000 nM (sheet 'Lestaurtinib' of Supplementary Table 1),run:Lestaurtinib_02741_R3,Plate:MR023",23.2 nM
same,potency estimated from few doses,"compound concentrations:100 nM and 1000 nM (sheet 'Lestaurtinib' of Supplementary Table 1),run:Lestaurtinib_02748_R2,Plate:MR024",22.5 nM
same,potency estimated from few doses,"compound concentrations:100 nM and 1000 nM (sheet 'Lestaurtinib' of Supplementary Table 1),run:Lestaurtinib_02748_R3,Plate:MR024",22.2 nM
same,potency estimated from few doses,"compound concentrations:100 nM and 1000 nM (sheet 'Lestaurtinib' of Supplementary Table 1),run:Lestaurtinib_02752_R1,Plate:MR025",19 nM
same,potency estimated from few doses,"compound concentrations:100 nM and 1000 nM (sheet 'Lestaurtinib' of Supplementary Table 1),run:Lestaurtinib_02752_R2,Plate:MR025",16 nM
same,potency estimated from few doses,"compound concentrations:100 nM and 1000 nM (sheet 'Lestaurtinib' of Supplementary Table 1),run:Lestaurtinib_02752_R3,Plate:MR025",19.7 nM
same,potency estimated from few doses,"compound concentrations:100 nM and 1000 nM (sheet 'Lestaurtinib' of Supplementary Table 1),run:Lestaurtinib_02765_R2,Plate:MR026",23.1 nM
same,potency estimated from few doses,"compound concentrations:100 nM and 1000 nM (sheet 'Lestaurtinib' of Supplementary Table 1),run:Lestaurtinib_02766_R1,Plate:MR027",17.5 nM
same,potency estimated from few doses,"compound concentrations:100 nM and 1000 nM (sheet 'Lestaurtinib' of Supplementary Table 1),run:Lestaurtinib_02766_R2,Plate:MR027",17 nM
same,potency estimated from few doses,"compound concentrations:100 nM and 1000 nM (sheet 'Lestaurtinib' of Supplementary Table 1),run:Lestaurtinib_02766_R3,Plate:MR027",19.1 nM
same,potency estimated from few doses,"compound concentrations:100 nM and 1000 nM (sheet 'Lestaurtinib' of Supplementary Table 1),run:Lestaurtinib_02768_R1,Plate:MR028",20.8 nM
same,potency estimated from few doses,"compound concentrations:100 nM and 1000 nM (sheet 'Lestaurtinib' of Supplementary Table 1),run:Lestaurtinib_02768_R3,Plate:MR028",19.7 nM
same,potency estimated from few doses,"compound concentrations:100 nM and 1000 nM (sheet 'Lestaurtinib' of Supplementary Table 1),run:Lestaurtinib_02795_R3,Plate:MR022",60.5 nM
